# Where two headings read alike, the source gives them in different places.
# Assays:
# DMPK2 = test system: T1, DMPK2; details: concentration: 1 μM, replicates: in singlicate; n = 1
# T1 construct: gene CDC42BPG
# DMPK = details: concentration: 1 μM, replicates: in singlicate; n = 1
# DRAK1 = test system: T2, DRAK1; details: concentration: 1 μM, replicates: in singlicate; n = 1
# T2 construct: gene STK17A
# DRAK2 = test system: T3, DRAK2; details: concentration: 1 μM, replicates: in singlicate; n = 1
# T3 construct: gene STK17B
# DYRK1A = details: concentration: 1 μM, replicates: in singlicate; n = 1
# DYRK1B = details: n = 1
# DYRK2 = details: concentration: 1 μM, replicates: in singlicate; n = 1
# EGFR = details: concentration: 1 μM, replicates: in singlicate; n = 1
# EIF2AK1 = details: concentration: 1 μM, replicates: in singlicate; n = 1
# EPHA1 = details: concentration: 1 μM, replicates: in singlicate; n = 1
# EPHA2 = details: concentration: 1 μM, replicates: in singlicate; n = 1
# EPHA3 = details: concentration: 1 μM, replicates: in singlicate; n = 1
# EPHA4 = details: concentration: 1 μM, replicates: in singlicate; n = 1
# EPHA5 = details: concentration: 1 μM, replicates: in singlicate; n = 1
# EPHA6 = details: n = 1
# EPHA7 = details: concentration: 1 μM, replicates: in singlicate; n = 1
# EPHA8 = details: concentration: 1 μM, replicates: in singlicate; n = 1
# EPHB1 = details: concentration: 1 μM, replicates: in singlicate; n = 1
# EPHB2 = details: concentration: 1 μM, replicates: in singlicate; n = 1
# EPHB3 = details: concentration: 1 μM, replicates: in singlicate; n = 1
# [1] = concentration: 1 μM, replicates: in singlicate
# 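Further: KINOMEscan kinase panel screen.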
smiles,measurement,setting,value
O=C(Nc1n[nH]c2nc(-c3ccco3)c(Br)cc12)C1CCN(Cc2ccccc2)C1.O=C(O)[C@H](O)[C@@H](O)C(=O)O (stereo not drawn) [SB-742034],%Inh,DMPK2,0%
same,%Inh,DMPK,0%
same,%Inh,DRAK1,11%
same,%Inh,DRAK2,13%
same,%Inh,DYRK1A,22%
same,%Inh,DYRK1B; [1],0%
same,%Inh,DYRK2,32%
same,%Inh,EGFR,1%
same,%Inh,EIF2AK1,33%
same,%Inh,EPHA1,0%
same,%Inh,EPHA2,0%
same,%Inh,EPHA3,16%
same,%Inh,EPHA4,1%
same,%Inh,EPHA5,6%
same,%Inh,EPHA6; [1],0%
same,%Inh,EPHA7,7%
same,%Inh,EPHA8,0%
same,%Inh,EPHB1,7%
same,%Inh,EPHB2,17%
same,%Inh,EPHB3,11%
Fc1ccc(-c2nc3n(c2-c2ccncc2)CCS3)cc1 [GI98581],%Inh,DMPK2,82%
same,%Inh,DMPK,16%
same,%Inh,DRAK1,0%
same,%Inh,DRAK2,0%
same,%Inh,DYRK1A,15%
same,%Inh,DYRK1B; [1],13%
same,%Inh,DYRK2,24%
same,%Inh,EGFR,32%
same,%Inh,EIF2AK1,0%
same,%Inh,EPHA1,8%
same,%Inh,EPHA2,12%
same,%Inh,EPHA3,0%
same,%Inh,EPHA4,0%
same,%Inh,EPHA5,10%
same,%Inh,EPHA6; [1],19%
same,%Inh,EPHA7,4%
same,%Inh,EPHA8,11%
same,%Inh,EPHB1,9%
same,%Inh,EPHB2,15%
same,%Inh,EPHB3,19%
Cc1ccc(NC(=O)Nc2ccc(Cl)cc2)cc1-c1ccc(C(=O)Nc2ccncc2)cc1 [GSK1398472],%Inh,DMPK2,63%
same,%Inh,DMPK,0%
same,%Inh,DRAK1,3%
same,%Inh,DRAK2,0%
same,%Inh,DYRK1A,19%
same,%Inh,DYRK1B; [1],0%
same,%Inh,DYRK2,0%
same,%Inh,EGFR,24%
same,%Inh,EIF2AK1,0%
same,%Inh,EPHA1,12%
same,%Inh,EPHA2,43%
same,%Inh,EPHA3,0%
same,%Inh,EPHA4,41%
same,%Inh,EPHA5,2%
same,%Inh,EPHA6; [1],36%
same,%Inh,EPHA7,7%
same,%Inh,EPHA8,34%
same,%Inh,EPHB1,16%
same,%Inh,EPHB2,11%
same,%Inh,EPHB3,25%
CS(=O)(=O)CCNCc1nc(-c2ccc3ncnc(Nc4ccc(OCc5ccccc5)c(Cl)c4)c3c2)cs1.Cl [GW582764],%Inh,DMPK2,0%
same,%Inh,DMPK,0%
same,%Inh,DRAK1,4%
same,%Inh,DRAK2,0%
same,%Inh,DYRK1A,19%
same,%Inh,DYRK1B; [1],0%
same,%Inh,DYRK2,0%
same,%Inh,EIF2AK1,0%
same,%Inh,EPHA1,8%
same,%Inh,EPHA2,10%
same,%Inh,EPHA3,0%
same,%Inh,EPHA4,0%
same,%Inh,EPHA5,0%
same,%Inh,EPHA6; [1],7%
same,%Inh,EPHA7,0%
same,%Inh,EPHA8,8%
same,%Inh,EPHB1,0%
same,%Inh,EPHB2,0%
same,%Inh,EPHB3,11%
CNc1cc(-c2ccc3c(N)n[nH]c3c2)nc(N)n1 [GSK2224810],%Inh,DMPK2,10%
same,%Inh,DMPK,0%
same,%Inh,DRAK1,95.3%
same,%Inh,DRAK2,77%
same,%Inh,DYRK1A,64%
same,%Inh,DYRK1B; [1],43%
same,%Inh,DYRK2,90%
same,%Inh,EGFR,17%
same,%Inh,EIF2AK1,0%
same,%Inh,EPHA1,9%
same,%Inh,EPHA2,0%
same,%Inh,EPHA3,27%
same,%Inh,EPHA4,0%
same,%Inh,EPHA5,0%
same,%Inh,EPHA6; [1],0%
same,%Inh,EPHA7,0%
same,%Inh,EPHA8,0%
same,%Inh,EPHB1,23%
same,%Inh,EPHB2,0%
same,%Inh,EPHB3,4%
O=C(Nc1n[nH]c2nc(-c3cccs3)c(Br)cc12)C1CCCC1 [SB-743341],%Inh,DMPK2,9%
same,%Inh,DMPK,5%
same,%Inh,DRAK1,9%
same,%Inh,DRAK2,7%
same,%Inh,DYRK1A,24%
same,%Inh,DYRK1B; [1],0%
same,%Inh,DYRK2,36%
same,%Inh,EGFR,1%
same,%Inh,EIF2AK1,31%
same,%Inh,EPHA1,10%
same,%Inh,EPHA2,0%
same,%Inh,EPHA3,0%
same,%Inh,EPHA4,6%
same,%Inh,EPHA5,13%
same,%Inh,EPHA6; [1],27%
same,%Inh,EPHA7,8%
same,%Inh,EPHA8,1%
same,%Inh,EPHB1,0%
same,%Inh,EPHB2,4%
same,%Inh,EPHB3,35%
c1ccc(-c2ccnc3[nH]ccc23)cc1 [SB-693578],%Inh,DMPK2,0%
same,%Inh,DMPK,0%
same,%Inh,DRAK1,8%
same,%Inh,DRAK2,0%
same,%Inh,DYRK1A,34%
same,%Inh,DYRK1B; [1],0%
same,%Inh,DYRK2,19%
same,%Inh,EGFR,17%
same,%Inh,EIF2AK1,6%
same,%Inh,EPHA1,25%
same,%Inh,EPHA2,0%
same,%Inh,EPHA3,0%
same,%Inh,EPHA4,12%
same,%Inh,EPHA5,0%
same,%Inh,EPHA6; [1],0%
same,%Inh,EPHA7,18%
same,%Inh,EPHA8,26%
same,%Inh,EPHB1,13%
same,%Inh,EPHB2,0%
same,%Inh,EPHB3,4%
COc1ccc2cc(-c3nc(-c4ccccc4C(C)C)[nH]c3-c3ccncc3)ccc2c1 [SB-660566],%Inh,DMPK2,0%
same,%Inh,DMPK,0%
same,%Inh,DRAK1,6%
same,%Inh,DRAK2,0%
same,%Inh,DYRK1A,31%
same,%Inh,DYRK1B; [1],15%
same,%Inh,DYRK2,7%
same,%Inh,EGFR,18%
same,%Inh,EIF2AK1,3%
same,%Inh,EPHA1,22%
same,%Inh,EPHA2,0%
same,%Inh,EPHA3,0%
same,%Inh,EPHA4,25%
same,%Inh,EPHA5,0%
same,%Inh,EPHA6; [1],30%
same,%Inh,EPHA7,15%
same,%Inh,EPHA8,13%
same,%Inh,EPHB1,4%
same,%Inh,EPHB2,15%
same,%Inh,EPHB3,28%
COc1cc2ncnc(Nc3cccc(Br)c3)c2cc1OC.Cl [GI230329],%Inh,DMPK2,5%
same,%Inh,DMPK,6%
same,%Inh,DRAK1,34%
same,%Inh,DRAK2,0%
same,%Inh,DYRK1A,15%
same,%Inh,DYRK1B; [1],0%
same,%Inh,DYRK2,21%
same,%Inh,EIF2AK1,47%
same,%Inh,EPHA1,18%
same,%Inh,EPHA2,13%
same,%Inh,EPHA3,33%
same,%Inh,EPHA4,0%
same,%Inh,EPHA5,0%
same,%Inh,EPHA6; [1],41%
same,%Inh,EPHA7,7%
same,%Inh,EPHA8,12%
same,%Inh,EPHB1,20%
same,%Inh,EPHB2,9%
same,%Inh,EPHB3,1%
CS(=O)(=O)Cc1ccc(Nc2nccc(-c3c(-c4cccc(NC(=O)C5CCCCC5)c4)nn4ncccc34)n2)cc1 [GSK350559],%Inh,DMPK2,35%
same,%Inh,DMPK,0%
same,%Inh,DRAK1,0%
same,%Inh,DRAK2,0%
same,%Inh,DYRK1A,26%
same,%Inh,DYRK1B; 1 µM,0%
same,%Inh,DYRK2,5%
same,%Inh,EGFR,68%
same,%Inh,EIF2AK1,22%
same,%Inh,EPHA1,6%
same,%Inh,EPHA2,51%
same,%Inh,EPHA3,16%
same,%Inh,EPHA4,14%
same,%Inh,EPHA5,0%
same,%Inh,EPHA6; 1 µM,2%
same,%Inh,EPHA7,15%
same,%Inh,EPHA8,15%
same,%Inh,EPHB1,2%
same,%Inh,EPHB2,3%
same,%Inh,EPHB3,5%
